Values joined by “and” are separate entries in the source; they are usually repeats but may differ in a detail not shown here. Equal entries are not always repeated. Inconclusive results are not listed. Where a call stands in place of a potency, no number is given. More than one record can exist for a structure, and the calls need not agree. A number with no mark means an inactive call. Active and inactive are the calls of the source. Unless noted, the call rests on the fitted dose curve; in most records, active means well fitted curve in the direction sought with a large enough effect; inconclusive means small, poorly fitted or top-dose-only effect, or another doubt; inactive means no such curve, though single readings can be large; an effect the other way counts as inactive or inconclusive.
Tests used:
[1] = biological target: Cellular tumor antigen p53 (Homo sapiens) (UniProt P04637); test: Primary qHTS for small molecule compounds that upregulate eGFP-tagged delta133p53alpha (in N-terminal) cells. (AID 2060322); conditions: NCI-H358 eGFP-delta133p53alpha fluorescence, 24 h; activation: stronger effect = higher value; further: nearly all actives have a fitted effect of over 75% in size; further: potency means the concentration at half of the fitted maximal effect;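 on activation: cells pre-induced with doxycycline then dosed without doxycycline; series mostly up to about 56 µM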
Sequence of Cellular tumor antigen p53 (Homo sapiens) (P04637 whole entry, looked up, the tested form may be a part): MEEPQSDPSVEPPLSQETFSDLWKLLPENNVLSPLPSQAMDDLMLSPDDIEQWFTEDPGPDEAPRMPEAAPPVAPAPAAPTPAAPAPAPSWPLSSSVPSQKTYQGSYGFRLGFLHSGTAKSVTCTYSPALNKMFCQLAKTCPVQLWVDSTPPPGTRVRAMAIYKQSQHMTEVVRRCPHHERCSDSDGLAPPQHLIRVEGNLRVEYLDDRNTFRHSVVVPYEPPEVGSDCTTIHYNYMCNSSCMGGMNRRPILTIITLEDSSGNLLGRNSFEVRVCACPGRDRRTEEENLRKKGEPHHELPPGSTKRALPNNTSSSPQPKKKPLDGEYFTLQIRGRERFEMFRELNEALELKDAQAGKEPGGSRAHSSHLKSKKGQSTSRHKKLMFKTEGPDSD
Procedure, shortened: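 NCI-H358 cells pre-induced 24 h with 10 ng/ml doxycycline for eGFP-delta133p53alpha, plated dox-free and exposed 24 h at 37C to titrated compounds. Fixed, Hoechst-stained; gated GFP peak intensity by laser scanning cytometry, normalized to DMSO (0%) and 57.5 uM 5-azacytidine (100%).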

[2] = biological target: Aldehyde dehydrogenase, mitochondrial (Homo sapiens) (UniProt P05091); test: qHTS for Inhibitors of the Aldehyde Dehydrogenase Family (ALDH2) Primary screen (AID 2061308); further: nearly all actives have a fitted effect of over 55% in size
[3] = biological target: Retinaldehyde dehydrogenase 3 (Homo sapiens) (UniProt P47895); test: qHTS for Inhibitors of the Aldehyde Dehydrogenase Family (ALDH1A3) Primary screen (AID 2061315)
[4] = BET inhibitor-based combinations targeting novel dependencies in MECOM-rearranged (r) AML: SET-2 cell line (AID 2202231); conditions: SET-2 AML cells viability, CellTiter-Glo luminescence, 48 h; viability: stronger effect = lower value, concentration not given here; further: nearly all actives have a fitted effect of over 35% in size; further: potency means the concentration at half of the fitted maximal effect
Procedure, shortened: (§1)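 Readout: CellTiter-Glo luminescence. Exposure: 48 h, 11 concentrations, 500 cells/well. Metric: AUC and within-line Z-AUC after DMSO/empty-well normalization.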

[5] = BET inhibitor-based combinations targeting novel dependencies in MECOM-rearranged (r) AML: HNT-34 cell line (AID 2202234); further: potency means the concentration at half of the fitted maximal effect; nearly all actives have a fitted effect of over 35% in size
Procedure, shortened: (§2)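 Seeding density was 500 cells/well, and drug exposure lasted 48 hr under standard culture conditions. Read-out used CellTiter-Glo reagent with a 15 min room-temperature incubation before luminescence measurement; AUC and Z-AUC summarize the normalized responses.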

[6] = BET inhibitor-based combinations targeting novel dependencies in MECOM-rearranged (r) AML: UCSD-AML1 cell line (AID 2202235); further: potency means the concentration at half of the fitted maximal effect; nearly all actives have a fitted effect of over 40% in size
Procedure, shortened: as §2

[7] = BET inhibitor-based combinations targeting novel dependencies in MECOM-rearranged (r) AML: AML-191 cell line (AID 2202236; further: nearly all actives have a fitted effect of over 35% in size; further: potency means the concentration at half of the fitted maximal effect)
Procedure, shortened: as §1

[8] = BET inhibitor-based combinations targeting novel dependencies in MECOM-rearranged (r) AML: AML-194 cell line (AID 2202237; further: nearly all actives have a fitted effect of over 40% in size; further: potency means the concentration at half of the fitted maximal effect)
Procedure, shortened: as §1

[9] = BET inhibitor-based combinations targeting novel dependencies in MECOM-rearranged (r) AML: OCI-AML3 cell line (AID 2202232); conditions: Potency: OCI-AML3 viability; further: potency means the concentration at half of the fitted maximal effect; nearly all actives have a fitted effect of over 35% in size
Procedure, shortened: as §1

[10] = BET inhibitor-based combinations targeting novel dependencies in MECOM-rearranged (r) AML: MV-4-11 cell line (AID 2202233); further: potency means the concentration at half of the fitted maximal effect; nearly all actives have a fitted effect of over 45% in size
Procedure, shortened: as §2

[11] = biological target: Aldehyde dehydrogenase, mitochondrial (Homo sapiens) (UniProt P05091); test: qHTS for Inhibitors of the Aldehyde Dehydrogenase Family (ALDH2) Validation screens (AID 2061302; active means well fitted inhibition curve with a large enough effect; title and protocol of this record describe different tests; further: potency means the concentration at half of the fitted maximal effect)
[12] = biological target: Retinaldehyde dehydrogenase 3 (Homo sapiens) (UniProt P47895); test: qHTS for Inhibitors of the Aldehyde Dehydrogenase Family (ALDH1A3) Validation screen (AID 2061312); further: nearly all actives have a fitted effect of over 45% in size
[13] = biological target: Cellular tumor antigen p53 (Homo sapiens) (UniProt P04637); test: Primary qHTS for small molecule compounds that upregulate eGFP-tagged delta133p53alpha (in C-terminal) cells. (AID 2060324); further: potency means the concentration at half of the fitted maximal effect
Procedure, shortened: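 Doxycycline (100 ng/ml, 24 h) first induced the eGFP fusion in NCI-H358 C-terminal-tag cells. Washed-out cells then received titrated compounds for 24 h at 37 °C before paraformaldehyde fixation, Hoechst staining and cytometric GFP quantification.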

For `CCNC(=O)Nc1ccc2ncc(Nc3ccc(C)cc3)nc2n1`, the Potency [1] was 30.1 µM (active), the activation [1] was -1.61% and the Potency [2] was “inactive”. For the same compound, the Potency [3] was “inactive”.
With `CNC(=O)CN1CCC(Oc2cc3c(Nc4cccc(Cl)c4F)ncnc3cc2OC)CC1` the Potency [1] was 13.7 µM (active), the activation [1] was 14.3% and the Potency [2] was “inactive”. The Potency [3] was “inactive”, the viability [4] was 107% and the Potency [5] was 16.6 µM (active). The Potency [6] was 20.9 µM (active), the Potency [7] was “inactive” and the Potency [8] was “inactive”.
For `Fc1cc(-c2cccc3ncc(-c4cnn(C5CCNCC5)c4)nc23)cc(F)c1CN1CCOCC1`, the Potency [1] was 27.3 µM (active), the activation [1] was -17.4% and the Potency [2] was “inactive”. The Potency [3] was “inactive”, the Potency [4] was 4.68 µM (active) and the Potency [9] was 11.8 µM (active). For the same compound, the Potency [10] was 0.934 µM (active), the Potency [5] was 2.35 µM (active) and the Potency [6] was 3.32 µM (active). The Potency [8] was 6.61 µM (active).
For `CS(=O)(=O)c1cccc(CNc2nc(Nc3ccc4c(c3)CCC(=O)N4)ncc2C(F)(F)F)c1`, the Potency [1] was 21.3 µM (active), the activation [1] was -20.3% and 55.5% and the Potency [11] was “inactive”. For the same compound, the Potency [2] was “inactive”, the Potency [12] was “inactive” and the Potency [3] was “inactive”. For the same compound, the Potency [9] was 20.9 µM (active), the Potency [10] was 0.209 µM (active) and the Potency [5] was 9.34 µM (active). For the same compound, the Potency [6] was 10.5 µM (active) and the Potency [7] was 9.34 µM (active).
For `O=C(O)c1ccc2c(c1)nc(Nc1cccc(Cl)c1)c1ccncc12`, the Potency [1] was 23.9 µM (active), the activation [1] was 37.3% and the Potency [2] was “inactive”. For the same compound, the Potency [3] was “inactive”, the Potency [9] was 8.33 µM (active) and the Potency [10] was 3.32 µM (active). For the same compound, the Potency [5] was 2.63 µM (active), the Potency [6] was 5.9 µM (active) and the Potency [7] was 7.42 µM (active). For the same compound, the Potency [8] was 7.42 µM (active).
With `N=C(N)SCCc1cnc[nH]1` the Potency [11] was “inactive”.
For `CCCCCCCCCCCCCCCCCC(=O)OC(CC(=O)O)C[N+](C)(C)C` (stereo not drawn), the Potency [11] was “inactive”.
For `COc1cc2c(CCNC(C)=O)c[nH]c2cc1O`, the activation [1] was -10.8%, the Potency [13] was “inactive” and the Potency [11] was “inactive”.
In the case of `Nc1nc2c(cnn2CCc2ccccc2)c2nc(-c3ccco3)nn12`, the activation [1] is reported as -28.5%, the Potency [13] is reported as “inactive” and the Potency [11] is reported as “inactive”.
In the case of `C1CCc2nnnn2CC1`, the activation [1] is reported as -8.09%, the Potency [13] is reported as “inactive” and the Potency [11] is reported as “inactive”.
In the case of `Nc1ncnc2c1ncn2[C@@H]1O[C@H](COP(=O)(O)OP(=O)(O)OP(=O)(O)OP(=O)(O)OC[C@@H]2O[C@H](n3cnc4c(N)ncnc43)[C@@H](O)[C@H]2O)[C@@H](O)[C@H]1O`, the activation [1] is reported as -42.2%, the Potency [13] is reported as “inactive” and the Potency [11] is reported as “inactive”.
In the case of `O=c1[nH]c(=S)[nH]c(-c2ccccc2)c1Cc1c(O)ccc2ccccc12`, the activation [1] is reported as -41.1%, the Potency [13] is reported as “inactive” and the Potency [11] is reported as “inactive”.
For `N[C@@H](CS(=O)O)C(=O)O`, the activation [1] was -27.4%, the Potency [13] was “inactive” and the Potency [11] was “inactive”.
For `COc1ccccc1N1CCN(CCN(C(=O)c2ccc(F)cc2)c2ccccn2)CC1`, the activation [1] was 5.52%, the Potency [13] was “inactive” and the Potency [11] was “inactive”.
For `CC(O)C(O)[C@H]1CNc2nc(N)[nH]c(=O)c2N1` (stereo partly drawn), the activation [1] was -13.4%, the Potency [13] was “inactive” and the Potency [11] was 8.91 µM (active).
For `Oc1cc2c(cc1O)C(c1ccccc1)CNCC2` (stereo not drawn), the activation [1] was 5.86%, the Potency [13] was “inactive” and the Potency [11] was “inactive”.
In the case of `CCOC(=O)C1=C(C)NC(C)=C(C(=O)OC)C1c1cccc([N+](=O)[O-])c1` (stereo not drawn), the activation [1] is reported as -7.72%, the Potency [13] is reported as “inactive” and the Potency [11] is reported as “inactive”.
For `CCCn1c(=O)c2[nH]c(-c3ccc(S(=O)(=O)O)cc3)nc2n(CCC)c1=O`, the activation [1] was -6.22%, the Potency [13] was “inactive” and the Potency [11] was “inactive”.
For `COCCOc1cc2ncnc(Cl)c2cc1OCCOC`, the activation [1] was -22.2%, the Potency [13] was “inactive” and the Potency [11] was “inactive”.
With `Cc1cccc(C2CN(C)CCc3c2cc(O)c(O)c3Cl)c1` (stereo not drawn) the activation [1] was -49.3%, the Potency [13] was “inactive” and the Potency [11] was “inactive”.
With `Oc1cc2c(c(Cl)c1O)CCNCC2c1ccccc1` (stereo not drawn) the activation [1] was -28%, the Potency [13] was “inactive” and the Potency [11] was “inactive”.
With `CCN(CC)CCNC(=O)c1ccc(NS(C)(=O)=O)cc1` the activation [1] was -1.7%, the Potency [13] was “inactive” and the Potency [11] was “inactive”.
For `Nc1ncnc2c1ncn2C1CCCC1`, the activation [1] was -5.11%, the Potency [13] was “inactive” and the Potency [11] was “inactive”.
For `C=CCN1CCc2c(cc(O)c(O)c2Br)[C@@H](c2ccccc2)C1`, the activation [1] was -46.3%, the Potency [13] was “inactive” and the Potency [11] was “inactive”.
For `NC(Cc1cccc(-c2ccccc2CP(=O)(O)O)c1)C(=O)O` (stereo not drawn), the activation [1] was 5.19%, the Potency [13] was “inactive” and the Potency [11] was “inactive”.
For `COc1ccc(NC(=O)c2ccc(-c3ccc(-c4noc(C)n4)cc3C)cc2)cc1N1CCN(C)CC1`, the activation [1] was -47.1%, the Potency [13] was “inactive” and the Potency [11] was “inactive”.
In the case of `COc1ccccc1CN[C@@H]1CCCN[C@@H]1c1ccccc1`, the activation [1] is reported as -89.1%, the Potency [13] is reported as “inactive” and the Potency [11] is reported as “inactive”.
With `COc1ccccc1CNCCCCCCNCCCCCCCCNCCCCCCNCc1ccccc1OC` the activation [1] was -23.6%, the Potency [13] was “inactive” and the Potency [11] was “inactive”.
In the case of `CN(C)CCCc1cc(C(=O)Nc2ccc(-c3ccncc3)cc2)ccc1O`, the activation [1] is reported as -14.9%, the Potency [13] is reported as “inactive” and the Potency [11] is reported as “inactive”.
With `CN1CCc2cccc3c2C1Cc1ccc(O)c(O)c1-3` (stereo not drawn) the activation [1] was 49.9%, the Potency [13] was “inactive” and the Potency [11] was “inactive”.
With `CN1CCc2ccccc2Cc2[nH]c3ccccc3c2CC1` the activation [1] was -5.31%, the Potency [13] was 26.9 µM (active) and the Potency [11] was “inactive”.

Reference: PubChem BioAssay (NCATS)
